Experimental data as given in PubChem BioAssay (EPA / NIEHS).
Where “and” joins values, the source holds several entries; their conditions need not be identical. Identical values can stand only once. Where a structure was tested more than once in an assay, its records may differ in their call. Calls of active or inactive are those of the source. How the source made its calls: active means hit-call score of the fitted dose curve at least 0.9, where 1 is the maximum; inactive means score below 0.9.

Key:
[1] = read-out: Human Leukocyte Antigen - DR isotype (HLADR), HLA-DRA (gene 3122); test: BSK_CASM3C_HLADR: BioMAP Diversity Plus: CASM3C Assay for Human Leukocyte Antigen - DR isotype (HLADR) Biomarker Activity (AID 2283043); settings: primary human coronary artery smooth muscle cells; actives raise or lower the signal;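 further: cell-surface HLA-DR protein level quantified by ELISA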
[2] = read-out: Macrophage colony-stimulating factor (MCSF), CSF1 (gene 1435); test: BSK_CASM3C_MCSF: BioMAP Diversity Plus: CASM3C Assay for Macrophage colony-stimulating factor (MCSF) Biomarker Activity (AID 2283044); settings: primary human coronary artery smooth muscle cells; actives raise or lower the signal;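 further: M-CSF protein amount quantified by ELISA after 24 h exposure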
[3] = read-out: Low-density lipoprotein receptor (LDLR), LDLR (gene 3949); test: BSK_CASM3C_LDLR: BioMAP Diversity Plus: CASM3C Assay for Low-density lipoprotein receptor (LDLR) Biomarker Activity (AID 2283045); settings: primary human coronary artery smooth muscle cells; actives raise or lower the signal;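 further: LDLR protein level on the cell surface quantified by ELISA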
[4] = read-out: Monocyte Chemoattractant Protein-1 (MCP1), CCL2 (gene 6347); test: BSK_CASM3C_MCP1: BioMAP Diversity Plus: CASM3C Assay for Monocyte Chemoattractant Protein-1 (MCP1) Biomarker Activity (AID 2283046); settings: primary human coronary artery smooth muscle cells; actives raise or lower the signal;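 further: MCP-1 level quantified by ELISA 24 h after dosing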
[5] = BSK_CASM3C_Proliferation: Cell Proliferation Assessment in the BioMAP Diversity Plus: CASM3C Assay (AID 2283047); settings: primary human coronary artery smooth muscle cells;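 further: sulforhodamine B total protein stain as relative cell number at 560 nm; sub-confluent cells exposed 48 h before staining; fitted both ways against DMSO so gain or loss of cell number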
[6] = read-out: Monokine induced gamma interferon (MIG), CXCL9 (gene 4283); test: BSK_CASM3C_MIG: BioMAP Diversity Plus: CASM3C Assay for Monokine induced gamma interferon (MIG) Biomarker Activity (AID 2283048); settings: primary human coronary artery smooth muscle cells; actives raise or lower the signal;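 further: MIG protein level measured by ELISA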
[7] = read-out: serum amyloid A (SAA), SAA1 (gene 6288); test: BSK_CASM3C_SAA: BioMAP Diversity Plus: CASM3C Assay for serum amyloid A (SAA) Biomarker Activity (AID 2283049); settings: primary human coronary artery smooth muscle cells; actives raise or lower the signal;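 further: SAA protein level quantified by ELISA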
[8] = BSK_CASM3C_SRB: Viability Assessment in the BioMAP Diversity Plus: CASM3C Assay (AID 2283050); settings: primary human coronary artery smooth muscle cells;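 further: total protein by SRB staining as cytotoxicity measure in parallel cultures; cells exposed to compound for 24 h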
[9] = read-out: Thrombomodulin, THBD (gene 7056); test: BSK_CASM3C_Thrombomodulin: BioMAP Diversity Plus: CASM3C Assay for Thrombomodulin Biomarker Activity (AID 2283051); settings: primary human coronary artery smooth muscle cells; actives raise or lower the signal;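 further: thrombomodulin protein level measured by ELISA 24 h after dosing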
[10] = read-out: Tissue Factor, F3 (gene 2152); test: BSK_CASM3C_TissueFactor: BioMAP Diversity Plus: CASM3C Assay for Tissue Factor Biomarker Activity (AID 2283052); settings: primary human coronary artery smooth muscle cells; actives raise or lower the signal;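 further: cell surface tissue factor protein level read by ELISA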
[11] = read-out: Interferon-gamma inducible Protein 10 (IP10), CXCL10 (gene 3627); test: BSK_hDFCGF_IP10: BioMAP Diversity Plus: hDFCGF Assay for Interferon-gamma inducible Protein 10 (IP10) Biomarker Activity (AID 2283053); settings: primary human foreskin fibroblasts; actives raise or lower the signal
In short: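 ELISA read-out of IP-10 (CXCL10) from primary human skin fibroblasts, 24 h after compound addition. Gain or loss of signal versus DMSO baseline, bidirectional curve fitting.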

[12] = read-out: Urokinase-type plasminogen activator receptor (uPAR), PLAUR (gene 5329); test: BSK_CASM3C_uPAR: BioMAP Diversity Plus: CASM3C Assay for Urokinase-type plasminogen activator receptor (uPAR) Biomarker Activity (AID 2283054); settings: primary human coronary artery smooth muscle cells; actives raise or lower the signal;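 further: cell-surface uPAR protein level quantified by ELISA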
[13] = read-out: Vascular cell adhesion molecule 1 (VCAM1), VCAM1 (gene 7412); test: BSK_CASM3C_VCAM1: BioMAP Diversity Plus: CASM3C Assay for Vascular cell adhesion molecule 1 (VCAM1) Biomarker Activity (AID 2283055); settings: primary human coronary artery smooth muscle cells; actives raise or lower the signal;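 further: VCAM-1 protein level quantified by ELISA on the cells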
[14] = read-out: Collagen III, COL3A1 (gene 1281); test: BSK_hDFCGF_CollagenIII: BioMAP Diversity Plus: hDFCGF Assay for Collagen III Biomarker Activity (AID 2283056); settings: primary human foreskin fibroblasts; actives raise or lower the signal
In short: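 ELISA read-out of collagen III from human skin fibroblast cultures sampled 24 h post-dosing. Values were derived by bidirectional fitting relative to the DMSO vehicle control.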

[15] = read-out: Epidermal growth factor receptor (EGFR), EGFR (gene 1956); test: BSK_hDFCGF_EGFR: BioMAP Diversity Plus: hDFCGF Assay for Epidermal growth factor receptor (EGFR) Biomarker Activity (AID 2283057); settings: primary human foreskin fibroblasts; actives raise or lower the signal
In short: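 ELISA readout of EGFR on human dermal fibroblasts (primary foreskin cells), 24 h post-dosing; bidirectional curve fit vs DMSO baseline, gain or loss of signal scored.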

[16] = read-out: Interleukin-8 (IL8), CXCL8 (gene 3576); test: BSK_hDFCGF_IL8: BioMAP Diversity Plus: hDFCGF Assay for Interleukin-8 (IL8) Biomarker Activity (AID 2283058); settings: primary human foreskin fibroblasts; actives raise or lower the signal
In short: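 Cells used are human skin primary fibroblasts. Chemical is added, cultures run 24 h, then IL-8 is quantified by ELISA, and gain or loss versus DMSO control is fitted in both directions.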

[17] = BSK_hDFCGF_Proliferation: Cell Proliferation Assessment in the BioMAP Diversity Plus: hDFCGF Assay (AID 2283059); settings: primary human foreskin fibroblasts;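 further: curves fitted for both rise and fall of signal versus DMSO baseline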
In short: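 Primary human foreskin fibroblasts, sub-confluent; […]; 10% TCA fix, 0.1% SRB stain, A560 total protein. Gain/loss fitted bidirectionally vs DMSO control.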

[18] = read-out: Macrophage colony-stimulating factor (MCSF), CSF1 (gene 1435); test: BSK_hDFCGF_MCSF: BioMAP Diversity Plus: hDFCGF Assay for Macrophage colony-stimulating factor (MCSF) Biomarker Activity (AID 2283060); settings: primary human foreskin fibroblasts; actives raise or lower the signal
In short: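 Primary human foreskin fibroblasts dosed with chemical; 24 h later, M-CSF quantified by ELISA; curves fitted in both directions vs DMSO negative control.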

[19] = BSK_hDFCGF_SRB: Viability Assessment in the BioMAP Diversity Plus: hDFCGF Assay (AID 2283061); settings: primary human foreskin fibroblasts;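 further: cells exposed to compound for 24 h before the read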
In short: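 Readout is SRB absorbance at 560 nm, reflecting total protein in parallel cultures of human foreskin fibroblasts harvested 24 h after chemical dosing. Activity was fitted bidirectionally relative to DMSO.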

[20] = read-out: TIMP metallopeptidase inhibitor 1 (TIMP1), TIMP1 (gene 7076); test: BSK_hDFCGF_TIMP1: BioMAP Diversity Plus: hDFCGF Assay for TIMP metallopeptidase inhibitor 1 (TIMP1) Biomarker Activity (AID 2283062); settings: primary human foreskin fibroblasts; actives raise or lower the signal
In short: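 Human skin fibroblasts (primary), hDFCGF system; compound exposure 24 h; TIMP-1 by ELISA; bidirectional fit vs DMSO negative control; overt cytotoxicity by SRB in parallel wells.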

Measured: AC50

COC(=O)c1c(Cl)c(Cl)c(C(=O)OC)c(Cl)c1Cl
inactive: all assays above

COc1ccc(-n2nc(C(F)F)cc2-c2ccc(S(C)=O)cc2)cc1 (stereo unspecified)
inactive: all assays above

CC(C)=CCCC(C)CCO (stereo unspecified)
active: [17] 26.4 µM
inactive: all other assays above

CC[C@H]1CC[C@H](NCc2cc3c(cc2OC)[C@H]2C[C@H]2C(=O)N3C)[C@H](c2ccccc2)N1
active: [5] 7.17 µM | [14] 1.57 µM | [17] 20 µM
inactive: all other assays above

Cc1ccc(O)cc1
active: [12] 4.24 µM
inactive: all other assays above

Cc1ccc(C)c(O)c1
inactive: all assays above

Cn1cnc([N+](=O)[O-])c1Sc1ncnc2nc[nH]c12
active: [1] 11.3 µM | [5] 10.2 µM and 12 µM and 4.25 µM | [11] 4.43 µM and 7.98 µM | [13] 15.6 µM and 8.5 µM | [14] 4.26 µM | [17] 19.9 µM | [18] 7.13 µM and 9.58 µM
inactive: [1] | [2] | [3] | [4] | [6] | [7] | [8] | [9] | [10] | [11] | [12] | [13] | [14] | [16] | [17] | [18] | [19] | [20]

O=C(CCCCCCCCc1cccnc1)N1CCC(C=C(c2ccccc2)c2ccccc2)CC1
inactive: [9] | [10] | [15]
active: [1] 35 µM | [2] 38 µM | [3] 34.3 µM | [4] 38.2 µM | [5] 35.4 µM | [6] 38.3 µM | [7] 37.5 µM | [8] 39.1 µM | [11] 9 µM | [12] 39.2 µM | [13] 37.9 µM | [14] 4.91 µM | [16] 10.7 µM | [17] 5.65 µM | [18] 7.88 µM | [19] 7.83 µM | [20] 7.71 µM

O=C(O)CCN(C1(C(=O)NO)CCCC1)S(=O)(=O)c1ccc(Oc2ccc(F)cc2)cc1
inactive: all assays above

CCCCC(CC)COC(=O)CCCCCCCCC(=O)OCC(CC)CCCC (stereo unspecified)
active: [5] 7.33 µM | [11] 6.18 µM
inactive: all other assays above

O=C1CCC(N2C(=O)c3ccccc3C2=O)C(=O)N1 (stereo unspecified)
inactive: all assays above

C=CC(=C)CCC=C(C)C
inactive: all assays above

CC1(C)C(=O)N(Br)C(=O)N1Br
not listed: [17]
inactive: all other assays above

COc1ccc(/C=C/S(=O)(=O)NC(=O)c2ccc(C)cc2Cl)cc1
active: [5] 18.9 µM | [17] 13.6 µM
inactive: all other assays above

Nc1nc2ncc(CNc3ccc(C(=O)N[C@@H](CCC(=O)O)C(=O)O)cc3)nc2c(=O)[nH]1
inactive: all assays above

CCOc1cccc(-n2cc(C(=O)N3CCN(c4cc(C(=O)O)c5ccccc5c4)CC3)nc2-c2ccc(C)cc2)c1
inactive: [3] | [7] | [8] | [9] | [10]
active: [1] 27 µM | [2] 19.2 µM | [4] 34.5 µM | [5] 30.4 µM | [6] 19.2 µM | [11] 10.4 µM | [12] 31.1 µM | [13] 19.2 µM | [14] 4.99 µM | [15] 5.21 µM | [16] 14.2 µM | [18] 7.68 µM | [19] 6.49 µM | [20] 13.3 µM

CC(C)=CCC/C(C)=C/CO
inactive: all assays above

COC(=O)c1ccccc1O
inactive: all assays above

Nc1cccc(N)c1
active: [17] 0.148 µM
inactive: all other assays above

CC(=O)OC[C@H]1O[C@@](COC(C)=O)(O[C@H]2O[C@H](COC(C)=O)[C@@H](OC(C)=O)[C@H](OC(C)=O)[C@H]2OC(C)=O)[C@@H](OC(C)=O)[C@@H]1OC(C)=O
not listed: [17]
inactive: all other assays above

Fc1ccccc1[C@@H](F)COC1CCC(Nc2ncnc3[nH]ncc23)CC1 (stereo partly specified)
active: [1] 6.88 µM | [5] 29.2 µM | [12] 9.15 µM | [13] 7.56 µM | [17] 10.3 µM
inactive: all other assays above

C=CCCCCCCCCC(=O)O
inactive: all assays above

CCCC(=O)OCC
inactive: all assays above

COCCOCCOCCOC
not listed: [17]
inactive: all other assays above
